# Measured values taken from publication PMC5540273 (PLoS ONE, 2017).
# Where two headings read alike, the source gives them in different places.
# Tests used:
# [1] = tested on: T1, GRK2; settings: concentration: 1 μM, replicates: in singlicate; n = 1
# T1 construct: gene ADRBK1
# [2] = tested on: T2, GRK3; settings: concentration: 1 μM, replicates: in singlicate; n = 1
# T2 construct: gene ADRBK2
# [3] = tested on: GRK4; settings: concentration: 1 μM, replicates: in singlicate; n = 1
# [4] = tested on: GRK7; settings: concentration: 1 μM, replicates: in singlicate; n = 1
# [5] = tested on: GSK3A; settings: concentration: 1 μM, replicates: in singlicate; n = 1
# [6] = tested on: GSK3B; settings: n = 1
# [7] = tested on: T3, HASPIN; settings: concentration: 1 μM, replicates: in singlicate; n = 1
# T3 construct: gene GSG2
# [8] = tested on: HCK; settings: concentration: 1 μM, replicates: in singlicate; n = 1
# [9] = tested on: HIPK1; settings: concentration: 1 μM, replicates: in singlicate; n = 1
# [10] = tested on: HIPK2; settings: concentration: 1 μM, replicates: in singlicate; n = 1
# [11] = tested on: HIPK3; settings: concentration: 1 μM, replicates: in singlicate; n = 1
# [12] = tested on: HIPK4; settings: concentration: 1 μM, replicates: in singlicate; n = 1
# [13] = tested on: HPK1; settings: concentration: 1 μM, replicates: in singlicate; n = 1
# [14] = tested on: HUNK; settings: concentration: 1 μM, replicates: in singlicate; n = 1
# [15] = tested on: ICK; settings: concentration: 1 μM, replicates: in singlicate; n = 1
# [16] = tested on: IGF1R; settings: concentration: 1 μM, replicates: in singlicate; n = 1
# [17] = tested on: T4, IKK-alpha; settings: concentration: 1 μM, replicates: in singlicate; n = 1
# T4 construct: gene CHUK
# [18] = tested on: T5, IKK-beta; settings: concentration: 1 μM, replicates: in singlicate; n = 1
# T5 construct: gene IKBKB
# [19] = tested on: T6, IKK-epsilon; settings: concentration: 1 μM, replicates: in singlicate; n = 1
# T6 construct: gene IKBKE
# [20] = tested on: INSRR; settings: concentration: 1 μM, replicates: in singlicate; n = 1
# [21] = concentration: 1 μM, replicates: in singlicate
# 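Note: KINOMEscan kinase panel screen.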
smiles,measurement,setting,value
COc1cccc(C2=C(N(C)c3ccccc3)C(=O)NC2=O)c1 [SB-334865],%Inh,[1],0%
same,%Inh,[2],5%
same,%Inh,[3],0%
same,%Inh,[4],0%
same,%Inh,[5],0%
same,%Inh,[6]; [21],24%
same,%Inh,[7],2%
same,%Inh,[8],0%
same,%Inh,[9],0%
same,%Inh,[10],0%
same,%Inh,[11],25%
same,%Inh,[12],0%
same,%Inh,[13],53%
same,%Inh,[14],9%
same,%Inh,[15],0%
same,%Inh,[16],12%
same,%Inh,[17],0%
same,%Inh,[18],14%
same,%Inh,[19],3%
same,%Inh,[20],0%
Fc1cccc(CSc2nnc(-c3ccc4c(c3)CCO4)o2)c1,%Inh,[1],35%
same,%Inh,[2],10%
same,%Inh,[3],0%
same,%Inh,[4],19%
same,%Inh,[5],64%
same,%Inh,[6]; 1 µM,37%
same,%Inh,[7],20%
same,%Inh,[8],1%
same,%Inh,[9],18%
same,%Inh,[10],30%
same,%Inh,[11],6%
same,%Inh,[12],0%
same,%Inh,[13],0%
same,%Inh,[14],0%
same,%Inh,[15],0%
same,%Inh,[16],13%
same,%Inh,[17],14%
same,%Inh,[18],10%
same,%Inh,[19],20%
same,%Inh,[20],0%
CCn1c(-c2ccoc2)nc2cnccc21 [SB-733887],%Inh,[1],0%
same,%Inh,[2],0%
same,%Inh,[3],0%
same,%Inh,[4],93.9%
same,%Inh,[5],35%
same,%Inh,[6]; [21],22%
same,%Inh,[7],37%
same,%Inh,[8],0%
same,%Inh,[9],0%
same,%Inh,[10],0%
same,%Inh,[11],20%
same,%Inh,[12],0%
same,%Inh,[13],35%
same,%Inh,[14],0%
same,%Inh,[15],14%
same,%Inh,[16],0%
same,%Inh,[17],30%
same,%Inh,[18],29%
same,%Inh,[19],60%
same,%Inh,[20],0%
O=C(Nc1n[nH]c2nc(-c3ccccc3)c(Cl)cc12)C1CC1 [SB-734909],%Inh,[1],0%
same,%Inh,[2],83%
same,%Inh,[3],17%
same,%Inh,[4],0%
same,%Inh,[5],90.6%
same,%Inh,[6]; 1 µM,56%
same,%Inh,[7],0%
same,%Inh,[8],0%
same,%Inh,[9],20%
same,%Inh,[10],0%
same,%Inh,[11],33%
same,%Inh,[12],0%
same,%Inh,[13],11%
same,%Inh,[14],20%
same,%Inh,[15],29%
same,%Inh,[16],0%
same,%Inh,[17],43%
same,%Inh,[18],56%
same,%Inh,[19],0%
same,%Inh,[20],8%
Cc1cc(Nc2nc(-c3cccc(C)n3)nc3ccccc23)ccn1 [GW872411],%Inh,[1],0%
same,%Inh,[2],0%
same,%Inh,[3],35%
same,%Inh,[4],0%
same,%Inh,[5],0%
same,%Inh,[6]; [21],0%
same,%Inh,[7],0%
same,%Inh,[8],7%
same,%Inh,[9],0%
same,%Inh,[10],0%
same,%Inh,[11],0%
same,%Inh,[12],0%
same,%Inh,[13],0%
same,%Inh,[14],28%
same,%Inh,[15],0%
same,%Inh,[16],0%
same,%Inh,[17],0%
same,%Inh,[18],0%
same,%Inh,[19],0%
same,%Inh,[20],0%
CCC(=O)c1c(-c2ccccc2)c2cc(Cl)ccc2c(=O)n1Cc1cc(S(C)(=O)=O)n(CCC(C)(C)O)n1,%Inh,[1],0%
same,%Inh,[2],0%
same,%Inh,[3],0%
same,%Inh,[4],29%
same,%Inh,[5],0%
same,%Inh,[6]; [21],0%
same,%Inh,[7],43%
same,%Inh,[8],10%
same,%Inh,[9],33%
same,%Inh,[10],29%
same,%Inh,[11],0%
same,%Inh,[12],3%
same,%Inh,[13],17%
same,%Inh,[14],0%
same,%Inh,[15],0%
same,%Inh,[16],4%
same,%Inh,[17],0%
same,%Inh,[18],3%
same,%Inh,[19],30%
same,%Inh,[20],10%
COc1ccc(-c2coc3ccc(-c4nnc(SCc5cccc(C#N)c5)o4)cc23)cc1,%Inh,[1],0%
same,%Inh,[2],0%
same,%Inh,[3],0%
same,%Inh,[4],27%
same,%Inh,[5],96.1%
same,%Inh,[6]; [21],45%
same,%Inh,[7],0%
same,%Inh,[8],20%
same,%Inh,[9],32%
same,%Inh,[10],24%
same,%Inh,[11],20%
same,%Inh,[12],0%
same,%Inh,[13],0%
same,%Inh,[14],0%
same,%Inh,[15],17%
same,%Inh,[16],0%
same,%Inh,[17],19%
same,%Inh,[18],7%
same,%Inh,[19],0%
same,%Inh,[20],0%
CC(C)(C)c1ccc(C(=O)Nc2cn3cc(-c4ccccc4)ccc3n2)cc1,%Inh,[1],0%
same,%Inh,[2],0%
same,%Inh,[3],26%
same,%Inh,[4],0%
same,%Inh,[5],12%
same,%Inh,[6]; [21],30%
same,%Inh,[7],0%
same,%Inh,[8],13%
same,%Inh,[9],43%
same,%Inh,[10],52%
same,%Inh,[11],20%
same,%Inh,[12],0%
same,%Inh,[13],0%
same,%Inh,[14],9%
same,%Inh,[15],0%
same,%Inh,[16],0%
same,%Inh,[17],5%
same,%Inh,[18],6%
same,%Inh,[19],0%
same,%Inh,[20],0%
O=C(Nc1n[nH]c2cc(-c3ccccc3F)ccc12)C1CC1 [SB-733371],%Inh,[1],0%
same,%Inh,[2],0%
same,%Inh,[3],26%
same,%Inh,[4],0%
same,%Inh,[5],24%
same,%Inh,[6]; [21],19%
same,%Inh,[7],22%
same,%Inh,[8],0%
same,%Inh,[9],2%
same,%Inh,[10],0%
same,%Inh,[11],3%
same,%Inh,[12],0%
same,%Inh,[13],8%
same,%Inh,[14],0%
same,%Inh,[15],32%
same,%Inh,[16],0%
same,%Inh,[17],0%
same,%Inh,[18],0%
same,%Inh,[19],0%
same,%Inh,[20],9%
CCCC(=O)Nc1n[nH]c2ncc(-c3cccc4ccccc34)cc12 [SB-642057],%Inh,[1],0%
same,%Inh,[2],0%
same,%Inh,[3],0%
same,%Inh,[4],0%
same,%Inh,[5],87%
same,%Inh,[6]; 1 µM,33%
same,%Inh,[7],0%
same,%Inh,[8],1%
same,%Inh,[9],0%
same,%Inh,[10],0%
same,%Inh,[11],11%
same,%Inh,[12],26%
same,%Inh,[13],31%
same,%Inh,[14],30%
same,%Inh,[15],45%
same,%Inh,[16],16%
same,%Inh,[17],9%
same,%Inh,[18],30%
same,%Inh,[19],27%
same,%Inh,[20],0%
CN1C(=O)C(Nc2ccccc2)=C(c2ccccc2)C1=O [SB-300079],%Inh,[1],0%
same,%Inh,[2],0%
same,%Inh,[3],0%
same,%Inh,[4],0%
same,%Inh,[5],9%
same,%Inh,[6]; [21],3%
same,%Inh,[7],15%
same,%Inh,[8],13%
same,%Inh,[9],28%
same,%Inh,[10],9%
same,%Inh,[11],0%
same,%Inh,[12],0%
same,%Inh,[13],0%
same,%Inh,[14],67%
same,%Inh,[15],0%
same,%Inh,[16],0%
same,%Inh,[17],11%
same,%Inh,[18],0%
same,%Inh,[19],0%
same,%Inh,[20],0%
CCS(=O)(=O)c1ccc(OC)c(Nc2ncc(-c3ccc(F)cc3)o2)c1.Cl [GW591947],%Inh,[1],0%
same,%Inh,[2],0%
same,%Inh,[3],0%
same,%Inh,[4],0%
same,%Inh,[5],8%
same,%Inh,[6]; [21],0%
same,%Inh,[7],0%
same,%Inh,[8],0%
same,%Inh,[9],33%
same,%Inh,[10],0%
same,%Inh,[11],37%
same,%Inh,[12],0%
same,%Inh,[13],17%
same,%Inh,[14],22%
same,%Inh,[15],0%
same,%Inh,[16],20%
same,%Inh,[17],0%
same,%Inh,[18],1%
same,%Inh,[19],0%
same,%Inh,[20],0%
O=c1cc(N2CCOCC2)nc2n(Cc3ccc(F)c(Cl)c3)ccn12 [GSK2297099],%Inh,[1],0%
same,%Inh,[2],0%
same,%Inh,[3],0%
same,%Inh,[4],0%
same,%Inh,[5],0%
same,%Inh,[6]; [21],8%
same,%Inh,[7],0%
same,%Inh,[8],0%
same,%Inh,[9],7%
same,%Inh,[10],0%
same,%Inh,[11],23%
same,%Inh,[12],0%
same,%Inh,[13],25%
same,%Inh,[14],0%
same,%Inh,[15],16%
same,%Inh,[16],0%
same,%Inh,[17],3%
same,%Inh,[18],17%
same,%Inh,[19],0%
same,%Inh,[20],0%
Nc1n[nH]c2nnc(-c3ccccc3)c(-c3ccccc3)c12 [GW554060],%Inh,[1],0%
same,%Inh,[2],44%
same,%Inh,[3],6%
same,%Inh,[4],0%
same,%Inh,[5],91%
same,%Inh,[6]; 1 µM,42%
same,%Inh,[7],10%
same,%Inh,[8],0%
same,%Inh,[9],50%
same,%Inh,[10],86%
same,%Inh,[11],68%
same,%Inh,[12],0%
same,%Inh,[13],27%
same,%Inh,[14],5%
same,%Inh,[15],0%
same,%Inh,[16],0%
same,%Inh,[17],28%
same,%Inh,[18],0%
same,%Inh,[19],0%
same,%Inh,[20],0%
CCc1ccc(-c2ccc3c(c2)-c2nn(C)cc2S(=O)(=O)N3C)cc1,%Inh,[1],0%
same,%Inh,[2],0%
same,%Inh,[3],0%
same,%Inh,[4],0%
same,%Inh,[5],30%
same,%Inh,[6]; [21],0%
same,%Inh,[7],23%
same,%Inh,[8],2%
same,%Inh,[9],0%
same,%Inh,[10],0%
same,%Inh,[11],0%
same,%Inh,[12],0%
same,%Inh,[13],18%
same,%Inh,[14],47%
same,%Inh,[15],0%
same,%Inh,[16],0%
same,%Inh,[17],0%
same,%Inh,[18],1%
same,%Inh,[19],0%
same,%Inh,[20],0%
Nc1ncnc2c1ncn2-c1ccc(Cl)cc1 [AH2635],%Inh,[1],0%
same,%Inh,[2],41%
same,%Inh,[3],0%
same,%Inh,[4],0%
same,%Inh,[5],14%
same,%Inh,[6]; [21],0%
same,%Inh,[7],21%
same,%Inh,[8],0%
same,%Inh,[9],0%
same,%Inh,[10],0%
same,%Inh,[11],0%
same,%Inh,[12],0%
same,%Inh,[13],27%
same,%Inh,[14],19%
same,%Inh,[15],0%
same,%Inh,[16],0%
same,%Inh,[17],0%
same,%Inh,[18],0%
same,%Inh,[19],30%
same,%Inh,[20],0%
